# Assay results from ChEMBL document CHEMBL4888484, “Replenishing the malaria drug discovery pipeline: Screening and hit evaluation of the MMV Hit Generation Library 1 (HGL1) against asexual blood stage Plasmodium falciparum ,using a nano luciferase reporter read-out” (2022).
# Screen size: about 4,800 compounds; about 420 (8.8%) showed an effect of 50% or more. This is one part of a sample in which strong results are shown more often than they occur.
# System: Plasmodium falciparum
# Test: Confirmatory screen in NF54 nanoGlo assay, in single point, at 2uM, 72h
# Assay type: functional, Erythrocyte
# Conditions: timepoint 72 hour
row,Compound,% Inhibition [%]
1,Cc1cnccc1NCCNCc1cccc(O)c1Cl,88
2,CCCn1c(C)nnc1COC(=O)c1ncoc1C,-5
3,O=C(Cc1ccccc1)Nc1cccc2c1C(=O)N(c1ccccc1)C2=O,-14
4,Cc1ccc(-c2noc(CCC(=O)NC[C@H]3CCCO3)n2)c(=O)n1C(C)C,-1
5,O=c1[nH]c2nccnc2c(=O)n1Cc1ccc(F)cc1,-11
6,CCOC(=O)c1cc(-c2ccccc2)n(NC(=O)COc2ccc(Cl)cc2)c1C,-11
7,O=C1Nc2ccccc2O[C@H]2C[C@@H]1N(CC1CC1)C2,-10
8,Cc1ccccc1Cn1cnc2c1c(=O)n(C1CCCCC1)c(=O)n2-c1ccccc1Cl,78
9,c1ccc(C2=NN(c3ccc(-c4cc(-c5ccccc5)[n+](-c5ccccc5)c(-c5ccccc5)c4)cc3)[C@H](c3ccccc3)C2)cc1,94
10,COc1ccc(-c2cc3nc(C)cc(N4CCN(C/C=C/c5ccccc5)CC4)n3n2)cc1OC,42
11,COc1ccc(N2CCN(c3nc(-c4ccccc4)cs3)CC2)cc1,-6
12,O=C(Cc1ccc(F)cc1F)N1CCc2[nH]nc(C(=O)N3CCN(c4ccccc4)CC3)c2C1,3
13,CN(CCOc1ccc(Cl)cc1Cl)[C@H]1CCS(=O)(=O)C1,-7
14,COc1cccc(N2CCN(C3=NC(=O)[C@@H](C#N)C4(CCCC4)N3)CC2)c1,2
15,CC(C)n1nccc1N1C(=O)N[C@@H](CC(F)(F)F)C1=O,0
16,Clc1cccc(CNCCCNc2ccncc2)c1Cl,71
17,Nc1nc2c(s1)CN(CCc1ccccc1)CC2,38
18,Cc1nn(-c2nc3ccccc3[nH]2)c(O)c1Cc1ccccc1,2
19,O=C(Nc1ccncc1)c1ccc2ccccc2n1,0
20,O=C(C[C@@]1(O)C(=O)N(Cc2ccc(Cl)cc2Cl)c2ccccc21)c1ccccn1,-10
21,O=S(=O)(c1cccc(Cl)c1)N1CCc2nc(N3CCCCC3)nc(Oc3ccccc3)c2C1,73
22,O=C(O)CC1(NC(=O)c2cc(Oc3ccccc3)ccn2)CCC1,-7

row,Compound,% Inhibition [%]
1,CCn1cc(Cl)c(C(=O)N2N=C3/C(=C/c4ccc(C)cc4)CCCC3C2c2ccc(C)cc2)n1 (configuration not stated),7
2,O=S(=O)(N[C@H](c1nccs1)C1CC1)c1c(F)cccc1Cl,0
3,CC(C)(C)OC(=O)N1C2CCC1CC(CC(=O)NC1CCCC1)C2 (configuration not stated),8
4,CC(C)n1nccc1NC(=O)c1c[nH]c2ccc(F)cc2c1=O,-1
5,Cc1ccc(C(=O)N2CC(C)CC(C)C2)cc1NCc1ncc[nH]1 (configuration not stated),8
6,COc1cc2c(cc1OC)[C@@H](NC(=O)c1cnc(C3(C)OCCO3)s1)CCCC2,50
7,CCNc1nc(C)cc(Nc2ccc(NC(=O)c3cc(C)ccc3C)cc2)n1,98
8,CN(C)c1ccc(C(=O)N[C@@]2(C)CCS(=O)(=O)C2)cc1,-6
9,COc1cccc(S(=O)(=O)N2CCC(OCCOCc3ccccc3)CC2)c1,-3
10,CC(=O)N1CCc2cc(-c3ccc(C(=O)NCCC(C)C)cc3)ccc21,2
11,COc1cccc(C2=NS(=O)(=O)N(C)C(C(=O)N3CCC(C(N)=O)CC3)=C2)c1,20
12,CC(C)N1CCN(C(=O)CN2N=C(c3nc(-c4ccccc4)no3)CCC2=O)CC1,5
13,O=C(N[C@@H]1CN(Cc2ccccn2)CCC[C@H]1O)c1ccc(OCc2ccccc2)cc1,30
14,Cn1cncc1CC(=O)Nc1ccnc(NC(=O)OC(C)(C)C)c1,96
15,Cc1cc(S(=O)(=O)NC[C@H]2CCCCN2)sc1C,-9
16,O=C(NCc1cccc(F)c1)[C@H]1CCCN(c2nc3ccccc3n(Cc3ccccc3)c2=O)C1,5
17,C=CCCCNc1ccc(C(N)=O)c(F)c1,-1
18,CCOC(=O)N1CCC(NC(=O)c2cn[nH]c2-c2ccc(OCC)c(Cl)c2)CC1,2
19,Cn1cc(N)c(Oc2ccc3c(c2)OCO3)n1,0
20,CC[C@](C)(NCCc1c[nH]c2ccccc12)c1nnnn1CCOC,-2
21,CCOCCc1nc(-c2ccccn2)c(CCOCC)nc1-c1ccccn1,10
22,Cc1[nH]ccc(=O)c1Cc1c(Cl)cccc1Cl,-16

row,Compound,% Inhibition [%]
1,Cn1nc(C(F)(F)F)cc1B1OC(C)(C)C(C)(C)O1,4
2,NCc1ccc(O)c(Br)c1,2
3,COc1ccc(C(=O)N2c3ncnn3C(c3ccccc3)CC2c2ccc(C)cc2)cc1OC (configuration not stated),78
4,COCCN(CC1CN(Cc2cccs2)CC1c1cccc(F)c1)C(=O)C(C)C (configuration not stated),-3
5,Cc1ccc(CNCCC2=CCCCC2)cc1,-2
6,CC(C)(C)c1ccc(-c2cc(C[C@H]3CNCC[C@H]3CC(=O)NCCN3CCOCC3)no2)cc1,9
7,NS(=O)(=O)Cc1ccc(CNc2ccc3ccc(F)cc3n2)cc1,3
8,CCCC(=O)N1CCN(c2c(C)n(-c3ccccc3)c(=O)n(C)c2=O)CC1,2
9,CCO[C@H]1C[C@H](NC(=O)Nc2ccc(F)c(C3CC3)c2)C1,2
10,Cc1ccc(C(=O)N[C@@H](C)CCc2ccccc2)cc1S(=O)(=O)N1CCN(C)CC1,-20
11,O=C(CC(O)c1cccc(F)c1)NCCC1CCCCO1 (configuration not stated),-1
12,O=C(c1c(F)cccc1F)N1C[C@@H]2CCCN2c2ccc(C(F)(F)F)cc21,-13
13,COc1ccc(-c2nn(-c3ccccc3)c(O)c2C(c2ccc(C(=O)O)cc2)c2c(-c3ccc(OC)cc3)nn(-c3ccccc3)c2O)cc1,2
14,CCC(C)(C)c1ccc(OCC(=O)Nc2cccc(C(=O)CC(=O)Nc3ccc(Oc4ccccc4)cc3)c2)c(C(C)(C)CC)c1,-4
15,CS(=O)(=O)N1CC[C@H](CC(=O)N2CCN(c3ccc(F)cc3)CC2)C1,-14
16,CCOc1ncccc1CNC(=O)CNC(C)=O,3
17,C[N+]12CCCCC1C(OC(=O)C1(c3ccccc3)CCCC1)CCC2 (configuration not stated),96
18,Nc1cc(Br)c(C(F)(F)F)cc1NC(=O)C(F)(F)F,-11
19,O=C(NC1CCN(Cc2ccco2)CC1)c1ccco1,-9
20,CC1CCN(C[C@H]2CCCCCN2C(=O)NCCc2ccccc2)CC1,34
21,C=CCC(N)(CC=C)c1ccc(C)cc1,-6
22,Cc1ccc(-c2nn[nH]n2)cc1-n1cccn1,-2

row,Compound,% Inhibition [%]
1,CCC(=O)Nc1nc2c(OC)cc(NS(=O)(=O)c3c(C)noc3C)cc2s1,-4
2,COc1ccc(CCNC(=O)c2cc3n(n2)CCN(Cc2cccc(F)c2)C3=O)cc1OC,17
3,Cc1oc(=S)n2c1C[C@@H](c1ccccc1)N(Cc1ccccc1)C2,-15
4,CCS(=O)(=O)Nc1cc2c(C(C)=O)c(C)oc2cc1C,4
5,COc1ccccc1C1c2[nH]c3ccccc3c2C[C@H]2C(=O)N(CC(O)c3ccccc3)CC(=O)N12 (some centres not stated),33
6,CNc1nc(N2C[C@H](C)[C@@](O)(C3CC3)C2)nc2c1CCC2,-11
7,Cc1ccc(N2C(=O)C[C@]3(CC3(c3ccccc3)c3ccccc3)C2=O)cc1,66
8,COc1ccc(CC(=O)NCCn2c(C(F)(F)F)nc3ccccc32)cc1,42
9,Cc1cc(N2C[C@H]3CC[C@@H](C2)[C@H]3N(C)C)nc(Nc2cccc(O)c2)n1,44
10,CC(=O)Nc1ncc(Br)cc1C,3
11,COc1nc2ncnc(OC)c2nc1C#N,3
12,CCCNC(=O)C1=Cc2ccccc2OC=C1,-9
13,CC(C)(C)OC(=O)NS(=O)(=O)Nc1nccs1,-13
14,COc1ccc(NC(=O)c2nc(Nc3ccccc3)c3ccccc3n2)cc1,17
15,COc1ccc(S(=O)(=O)N2CCN(C(=O)N(C)C)[C@@H]2c2ccccc2)cc1,0
16,Cc1nc2ccnn2cc1C(=O)Nc1ccc(CCC(C)C)cn1,-5
17,Cc1cc(NC(=O)Cn2ncnc2-c2cccc(C#N)c2)n(C)n1,-1
18,Cc1cnn(Cc2cc(C(=O)N(C)Cc3nc4ccccc4n3C)no2)c1,-6
19,CN1CCN([C@H]2CCN(c3ccnc4ccc(Cl)cc34)C[C@H]2CCCO)CC1,26
20,CCc1nnc(COC(=O)c2csc(NC)n2)o1,6
21,CCOc1cccc(CNC(=O)c2nn[nH]c2Nc2ccc(C)c(C)c2)c1,1
22,O=C(OCc1ccc(C(F)(F)F)nc1)c1ccc(C(F)(F)F)nc1,7

row,Compound,% Inhibition [%]
1,Cc1ccc(CC[C@H]2Nc3ccccc3C(c3ccccc3)(c3ccccc3)O2)o1,74
2,CC(C)c1nc(C(=O)Nc2[nH]c(=O)ncc2F)cs1,92
3,COc1ccc(Oc2c(CN(CC3CC3)C(=O)c3ccccc3)c(-c3ccccc3)nn2C)cc1,2
4,c1ccc(NC(Nc2nnn[nH]2)=C(c2ccccc2)c2ccccc2)cc1,0
5,Cc1nn(C)cc1NC(=O)N[C@H]1CCCC[C@@H]1O,-9
6,COCCN(c1ccncc1)S(C)(=O)=O,6
7,Cc1ccc(C)n1-c1ccc(Cl)c(C(=O)NC[C@H]2COCCO2)c1,-4
8,O=C(Nc1nn(Cc2ccccc2)cc1Cl)c1cc(-c2ccc(OC(F)F)cc2)[nH]n1,4
9,COc1cc(Br)ccc1C1NC(=O)C2COCCN21 (configuration not stated),7
10,COCCN(CC1CN(Cc2ccsc2)CC1c1cccc(F)c1)C(=O)C(C)C (configuration not stated),2
11,Cc1cc(C(=O)N(CCN(C)C)c2ccccc2)c(C)s1,-1
12,O=S1(=O)NC(c2ccccc2)(c2ccccc2)c2ccccc21,1
13,COc1ccc(-[n+]2c(-c3ccccc3)cn3c2CCC3)cc1,77
14,Cc1nc(Cn2nnc(NC(=O)c3cccc(F)c3)c2C)no1,1
15,Cc1cc(C)n(NC(=O)CCn2nc(C(F)(F)F)c(Br)c2C2CC2)c(=O)c1,3
16,CC(C)CCNC(=O)c1cnn2c3c(cnc12)CCCC3,-6
17,NC(=O)c1ccc(C(F)(F)F)n(C[C@H](O)c2cc(Cl)ccc2Cl)c1=O,63
18,CCn1nc(C)c(CN(C)C(=O)c2nn3cccnc3c2Cl)c1C,-2
19,c1ccc2oc(-c3ccnc4nncn34)cc2c1,-7
